From PubChem BioAssay AID1159580 (chemical genetic matrix, 2015)
The whole screen tested about 5,500 compounds, of which about 2,000 (36%) were called active. Another 18% or so got no clear call; they are omitted. No stated cut-off is given here; in the data, active means normalized growth mostly below about 0.91 (no sharp cut-off); inconclusive means no clear call, values can overlap the other calls; inactive means mostly above about 0.92. This is one part of the list.

Test: chemical genetic growth profiling, strain panel (AID 1159580);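 further: tested at 20 µM; growth read once vehicle control cultures reached saturation at 30 °C; 1 = growth at the plate median or of vehicle wells; lower values mean less growth of the strain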
Details: growth OD

Measured: normalized growth

CC(C)=CCC/C(C)=C/CO
inactive: S. cerevisiae deletion strains, locus YJR075W, strain HOC1, active compounds read low 1.01 | S. cerevisiae deletion strains, locus YKL009W, strain mrt4, active compounds read low 0.918 | S. cerevisiae deletion strains, locus YKL068W, active compounds read low 0.993 | S. cerevisiae deletion strains, locus YKL085W, strain MDH1 (second series), active compounds read low 0.98 | S. cerevisiae deletion strains, locus YKL085W, strain MDH1, active compounds read low 0.98 | S. cerevisiae deletion strains, locus YKL160W, strain elf1, active compounds read low 1.01 | S. cerevisiae deletion strains, locus YKL190W, strain CNB1, active compounds read low 1.01 | S. cerevisiae deletion strains, locus YKR001C, strain vps1, active compounds read low 0.99 | S. cerevisiae deletion strains, locus YKR026C, strain gcn3, active compounds read low 0.985 | S. cerevisiae deletion strains, locus YKR091W, strain srl3, active compounds read low 0.986 | S. cerevisiae deletion strains, locus YLL001W, strain dnm1, active compounds read low 0.994 | S. cerevisiae deletion strains, locus YLL026W, active compounds read low 0.998 | S. cerevisiae deletion strains, locus YLL041C, strain sdh2, active compounds read low 0.98 | S. cerevisiae deletion strains, locus YLR027C, strain aat2, active compounds read low 0.996 | S. cerevisiae deletion strains, locus YLR039C, strain RIC1, active compounds read low 1.01 | S. cerevisiae deletion strains, locus YLR058C, strain SHM2, active compounds read low 1.01 | S. cerevisiae deletion strains, locus YLR102C, strain apc9, active compounds read low 0.991 | S. cerevisiae deletion strains, locus YLR113W, strain HOG1, active compounds read low 0.984 | S. cerevisiae deletion strains, locus YLR221C, strain rsa3, active compounds read low 0.947 | S. cerevisiae deletion strains, locus YLR258W, strain gsy2, active compounds read low 1 | S. cerevisiae deletion strains, locus YLR262C, strain YPT6 (second series), active compounds read low 0.978 | S. cerevisiae deletion strains, locus YLR262C, strain YPT6, active compounds read low 1.03 | S. cerevisiae deletion strains, locus YLR268W, strain sec22, active compounds read low 0.966 | S. cerevisiae deletion strains, locus YLR320W, strain mms22, active compounds read low 0.96 | S. cerevisiae deletion strains, locus YLR330W, strain CHS5, active compounds read low 1.01 | S. cerevisiae deletion strains, locus YLR342W, strain FKS1 (second series), active compounds read low 1.04 | S. cerevisiae deletion strains, locus YLR342W, strain FKS1, active compounds read low 0.974 | S. cerevisiae deletion strains, locus YLR357W, strain rsc2, active compounds read low 0.986 | S. cerevisiae deletion strains, locus YLR370C, strain arc18, active compounds read low 0.983 | S. cerevisiae deletion strains, locus YLR371W, strain rom2, active compounds read low 0.985 | S. cerevisiae deletion strains, locus YLR384C, strain iki3, active compounds read low 0.981 | S. cerevisiae deletion strains, locus YLR418C, strain cdc73, active compounds read low 0.975 | S. cerevisiae deletion strains, locus YML016C, strain PPZ1, active compounds read low 1.02 | S. cerevisiae deletion strains, locus YML032C, strain rad52, active compounds read low 0.991 | S. cerevisiae deletion strains, locus YML120C, strain ndi1, active compounds read low 1.01 | S. cerevisiae deletion strains, locus YML124C, strain tub3, active compounds read low 0.991 | S. cerevisiae deletion strains, locus YMR058W, strain fet3, active compounds read low 0.972 | S. cerevisiae deletion strains, locus YMR078C, strain ctf18, active compounds read low 0.98 | S. cerevisiae deletion strains, locus YMR125W, strain sto1, active compounds read low 1.01 | S. cerevisiae deletion strains, locus YMR129W, active compounds read low 0.994 | S. cerevisiae deletion strains, locus YMR205C, strain PFK2, active compounds read low 1.01 | S. cerevisiae deletion strains, locus YMR223W, strain ubp8, active compounds read low 1.01 | S. cerevisiae deletion strains, locus YMR231W, strain pep5, active compounds read low 0.983 | S. cerevisiae deletion strains, locus YMR263W, strain SAP30, active compounds read low 1.02 | S. cerevisiae deletion strains, locus YMR307W, strain GAS1, active compounds read low 1.01 | S. cerevisiae deletion strains, locus YNL067W, strain RPL9B, active compounds read low 1.01 | S. cerevisiae deletion strains, locus YNL071W, strain lat1, active compounds read low 0.988 | S. cerevisiae deletion strains, locus YNL128W, strain TEP1, active compounds read low 1.01 | S. cerevisiae deletion strains, locus YNL153C, strain GIM3, active compounds read low 0.998 | S. cerevisiae deletion strains, locus YNL183C, strain NPR1, active compounds read low 0.991 | S. cerevisiae deletion strains, locus YNL209W, strain ssb2, active compounds read low 0.99 | S. cerevisiae deletion strains, locus YNL233W, strain BNI4, active compounds read low 1.01 | S. cerevisiae deletion strains, locus YNL248C, strain rpa49, active compounds read low 0.969 | S. cerevisiae deletion strains, locus YNL250W, strain rad50, active compounds read low 0.992 | S. cerevisiae deletion strains, locus YNL271C, strain bni1, active compounds read low 0.975 | S. cerevisiae deletion strains, locus YNL298W, strain CLA4, active compounds read low 0.991 | S. cerevisiae deletion strains, locus YNL307C, strain MCK1, active compounds read low 1 | S. cerevisiae deletion strains, locus YNL322C, strain KRE1 (second series), active compounds read low 0.984 | S. cerevisiae deletion strains, locus YNL322C, strain KRE1, active compounds read low 1.01 | S. cerevisiae deletion strains, locus YNR049C, strain mso1, active compounds read low 0.984 | S. cerevisiae deletion strains, locus YNR052C, strain pop2, active compounds read low 0.987 | S. cerevisiae deletion strains, locus YOL006C, strain TOP1, active compounds read low 0.999 | S. cerevisiae deletion strains, locus YOL012C, strain htz1 0.813 | S. cerevisiae deletion strains, locus YOL147C, strain pex11, active compounds read low 0.996 | S. cerevisiae deletion strains, locus YOR001W, strain rrp6, active compounds read low 0.923 | S. cerevisiae deletion strains, locus YOR061W, strain CKA2, active compounds read low 1.02 | S. cerevisiae deletion strains, locus YOR069W, strain VPS5, active compounds read low 1.01 | S. cerevisiae deletion strains, locus YOR070C, strain gyp1, active compounds read low 0.987 | S. cerevisiae deletion strains, locus YOR080W, strain dia2, active compounds read low 0.987 | S. cerevisiae deletion strains, locus YOR083W, strain WHI5, active compounds read low 1.02 | S. cerevisiae deletion strains, locus YOR106W, strain vam3, active compounds read low 1.02 | S. cerevisiae deletion strains, locus YOR136W, strain idh2, active compounds read low 0.994 | S. cerevisiae deletion strains, locus YOR144C, strain elg1, active compounds read low 0.994 | S. cerevisiae deletion strains, locus YOR184W, strain ser1, active compounds read low 0.949 | S. cerevisiae deletion strains, locus YOR231W, strain MKK1, active compounds read low 0.983 | S. cerevisiae deletion strains, locus YOR265W, strain rbl2, active compounds read low 0.989 | S. cerevisiae deletion strains, locus YOR270C, strain vph1, active compounds read low 0.953 | S. cerevisiae deletion strains, locus YOR290C, strain snf2, active compounds read low 1 | S. cerevisiae deletion strains, locus YOR316C, strain cot1, active compounds read low 0.992 | S. cerevisiae deletion strains, locus YPL051W, strain arl3, active compounds read low 0.996 | S. cerevisiae deletion strains, locus YPL055C, strain LGE1, active compounds read low 1.04 | S. cerevisiae deletion strains, locus YPL078C, strain atp4, active compounds read low 1.01 | S. cerevisiae deletion strains, locus YPL106C, strain sse1, active compounds read low 0.977 | S. cerevisiae deletion strains, locus YPL240C, strain hsp82, active compounds read low 0.99 | S. cerevisiae deletion strains, locus YPL241C, strain CIN2, active compounds read low 1 | S. cerevisiae deletion strains, locus YPL256C, strain CLN2, active compounds read low 1.05 | S. cerevisiae deletion strains, locus YPR119W, strain clb2, active compounds read low 0.991 | S. cerevisiae deletion strains, locus YPR141C, strain kar3, active compounds read low 0.991 | S. cerevisiae deletion strains, locus YPR163C, strain tif3, active compounds read low 0.987 | S. cerevisiae deletion strains, locus YPR167C, strain met16, active compounds read low 0.995 | S. cerevisiae deletion strains, strain wtn01, active compounds read low 0.987 | S. cerevisiae strains, strain wild type, active compounds read low 1.02
